Compounds with a hit are over-represented: about 11% of the library has one in this group of screens.
JMJD2E inh: JMJD2E (human) inhibition | 230,000 tested, 1.6% active | JMJD2E catalytic domain, FDH-coupled NADH fluorescence (FDH is formaldehyde dehydrogenase) | Potency, µM (top dose mostly 57.1 µM), most hits filed as inhibitors | AID 2147; also: nearly all actives have a fitted effect of over 50% in size
Target sequence (B2RXH2 1-337 limits assumed): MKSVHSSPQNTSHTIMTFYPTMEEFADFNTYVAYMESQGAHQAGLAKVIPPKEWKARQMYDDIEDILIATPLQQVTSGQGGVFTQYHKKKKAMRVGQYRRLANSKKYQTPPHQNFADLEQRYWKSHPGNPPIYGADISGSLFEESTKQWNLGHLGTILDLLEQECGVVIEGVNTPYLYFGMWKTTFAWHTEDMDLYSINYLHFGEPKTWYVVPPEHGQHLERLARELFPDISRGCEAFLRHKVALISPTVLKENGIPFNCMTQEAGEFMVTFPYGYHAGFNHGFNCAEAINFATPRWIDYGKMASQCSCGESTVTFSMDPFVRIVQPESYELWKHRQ
PNC assembly inh: perinucleolar compartment assembly inhibition | activity change (PNC), negative = inhibition, % at 10 µM | 140,000 tested, 3.1% active | PC3M PTB-GFP, PNC prevalence imaging, 16 h; hits give low values;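 active = readout at or below -70, meaning at least 70% loss of cells showing the perinucleolar compartment, a nuclear body marking cancer cells; inconclusive = readout between -30 and a set limit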
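Compounds are pinned in duplicate onto adhered PC3M cells stably expressing GFP-tagged PTB and incubated 16 h at 37 C. Cells are then fixed, nuclei stained with Hoechst, and PNC-positive cells counted.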
HPGD inh: blocks human HPGD enzyme activity; P15428; purified HPGD, NADH fluorescence kinetic, PGE2 substrate; Potency, µM, hits mostly inhibitors; 150,000 tested, 4.3% active; AID 894
Target sequence (P15428 whole entry, looked up): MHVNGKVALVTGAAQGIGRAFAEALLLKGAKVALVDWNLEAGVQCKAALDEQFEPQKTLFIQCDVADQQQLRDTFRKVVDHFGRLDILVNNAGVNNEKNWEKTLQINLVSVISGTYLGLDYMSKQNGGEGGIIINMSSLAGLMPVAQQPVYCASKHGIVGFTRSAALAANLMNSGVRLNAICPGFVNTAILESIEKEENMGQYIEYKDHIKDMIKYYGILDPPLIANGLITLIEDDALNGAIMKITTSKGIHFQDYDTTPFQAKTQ
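20 nM HPGD preincubated 15 min at room temperature with compound in 50 mM Tris-HCl pH 8, 0.01% Tween 20. Started with 1 mM NAD+ and 30 uM prostaglandin E2; NADH fluorescence (360/450 nm) read 5 times over 30-s intervals, last minus first.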
ALDH1A1 block: inhibitors of human aldehyde dehydrogenase 1A1 | P00352 | Potency, µM (doses to about 75.3 µM), hits mostly inhibitors | 220,000 tested, 7.3% active | Purified ALDH1A1, NADH fluorescence, propionaldehyde substrate
A number is an active result; – = inactive; ? = inconclusive; · = no result shown; [ ] = dose if it differs, or a comment. Unless noted, calls follow the shape of the dose curve; as a rule, active = well fitted inhibition curve with a large enough effect (not every such curve was filed as active); inconclusive = small, poorly fitted or top-dose-only effect, or another doubt; inactive = no such curve, though single readings can be large or run the other way.

SMILES	JMJD2E inh	PNC assembly inh	HPGD inh	ALDH1A1 block
CCn1nc(C)c(CN2CCCC(CO)(Cc3cccc(Cl)c3)C2)c1C (stereo not given)	–	·	·	–
CCN(C(=O)CSc1nc2cc(Cl)ccc2c(=O)n1Cc1ccco1)C1CCS(=O)(=O)C1 (stereo not given)	–	·	·	18µM
CCSc1nnc(-c2cccs2)o1	?	–	–	–
CCOC(=O)c1nc2sc3c(c2c(=O)[nH]1)CCCC3	?	-86	?	?
O=C(COC(=O)c1cc[n+]([O-])cc1)Nc1ccc2c(c1)OCCO2	–	–	–	14µM
O=c1[nH]c(C2CCCN(S(=O)(=O)c3ccccc3)C2)nc2c1nnn2Cc1ccccc1 (stereo not given)	–	?	14µM	10µM
COc1cc(/C=C2\SC(=O)N(c3ccc(Cl)cc3)C2=O)cc([N+](=O)[O-])c1O	–	·	·	–
c1nc(N2CCC3(CC2)OCCO3)c2[nH]cnc2n1	–	-113	–	–
Cc1cccc(OCC(=O)Nc2cc(S(=O)(=O)N3CCCCC3)ccc2N2CCN(C)CC2)c1	–	·	·	11µM
Clc1ccccc1Cc1noc(CN2CCCCC2CCc2ccccn2)n1 (stereo not given)	–	·	·	–
Cc1cc(/C=C2/NC(=O)N(Cc3ccccc3F)C2=O)c(C)n1-c1ccccn1	?	–	?	8.9µM
COc1cc(/C=C(/NC(=O)c2ccccc2)C(=O)Nc2ccccc2)c([N+](=O)[O-])cc1OC	–	–	–	–
O=C(Nc1nc(N2C(=O)c3ccccc3C2=O)n(-c2ccccc2)n1)c1ccccc1	–	–	–	–
CCCCC(CC)COC(=O)CCCCC(=O)OCC(CC)CCCC (stereo not given)	·	·	–	–
CCOC(=O)c1cnc(SCc2cccc3ccccc23)nc1N	–	–	28µM	?
CCN(CC(=O)NCc1ccccn1)S(=O)(=O)c1ccc(Cl)cc1	–	?	22µM	?
O=C(COC(=O)c1ccc(Br)cc1)Nc1ccccc1Br	–	·	·	?
COc1ccc(/C=N/NC(=O)C(=O)N2CCCC2)cc1OC	–	–	31.6µM	–
Cc1ccc(S(=O)(=O)O[C@@H]2[C@H]([C@@H]3COC(C)(C)O3)O[C@H]3OC(C)(C)O[C@@H]32)cc1	·	·	–	–[13.5 µM]
Cc1nc2c(nnn2Cc2ccccc2)c(=O)[nH]1	–	·	·	–
Cc1ccc(/C=C/C2=Cc3c(sc(NC(=O)CSc4n[nH]c(N)n4)c3C#N)C(C)(C)C2)o1	–	–	?	0.794µM
O=C(c1ccco1)N1CCN(Cc2nc(Cc3ccccc3)no2)CC1	–	·	·	22µM
COc1cc(-c2cc(=O)c3c(O)c(OC)c(OC)c(OC)c3o2)cc(OC)c1OC	–	·	–	11µM
S=C(Nc1ccccc1)Nc1nc2ccccc2n1CCOc1ccc(Br)cc1	–	?	–	9.5µM
COC(=O)N1CCC2(CCN(Cc3ccccc3)CC2)CC1	·	·	–	–
SMILES	JMJD2E inh	PNC assembly inh	HPGD inh	ALDH1A1 block
CC1CCCC(NC(=O)CCC(=O)c2ccc(F)cc2)C1C (stereo not given)	–	·	·	15.8µM
N#Cc1cnc(SCCc2ccccc2)nc1N	–	-83	–	?
O=C(Nc1nncs1)C1COc2ccccc2O1 (stereo not given)	–	–	?	–
CC(=O)c1cccc(NC(=O)CC2Oc3ccc(C)cc3NC2=O)c1 (stereo not given)	–	–	–	3.2µM
Cc1ccc(C(=O)NC(=S)Nc2cccc(NC(=O)c3ccccc3Cl)c2)cc1[N+](=O)[O-]	–	?	–	13µM
CCOC(=O)N1CCN(C(=O)CSc2nc3c(cnn3-c3ccccc3)c(=O)[nH]2)CC1	–	–	–	11µM
Cc1ccc(Cl)cc1N1CCN(C(=O)Cn2ccc3ccccc3c2=O)CC1	–	–	·	20µM
Cc1cc(O)ccc1N/C=C1\CCCC1=O	?	–	?	13µM
CC(C)(C)CC(=O)Nc1nn[nH]n1	–	?	–	–
N#Cc1ccc(CSc2nc(-c3cccs3)c3c(c2C(=O)O)CCCC3)cc1	·	·	18µM	?
Cc1ccccc1N(CC(=O)N/N=C/c1cc(Br)c(C)o1)S(C)(=O)=O	–	–	–	?
CC(C)(C)N(NC(=O)OCc1ccccc1)C(=O)c1ccccc1Cl	–	–	–	–
O=C(Cn1cc(C(F)(F)F)ccc1=O)N/N=C/c1ccccc1O	10µM	·	·	·
Oc1ccc2c(ccc3[nH]cnc32)c1	–	·	·	–
CCSC1=C(C#N)C2(CCCC2)C(C#N)=C(N)N1	–	-81.2	?	?
O=c1cc(O)c(-c2ccccc2Cl)c(Cl)[nH]1	–	?	–	–
CCOC(=O)c1sc(=S)n(C)c1NC(=O)c1ccccc1	–	?	8.9µM	3.5µM
Cc1ccc(OCC(=O)Nc2ccccc2[N+](=O)[O-])c(Br)c1	–	·	·	–
N#CCc1ccccc1[N+](=O)[O-]	·	·	8.9µM	25µM
CC(Sc1nnc(NCc2ccccc2)s1)C(=O)Nc1ccc2c(c1)C(=O)c1ccccc1C2=O (stereo not given)	?	–	14µM	2.8µM
CCCCOCCCNC(=O)c1ccc2c(c1)OCO2	–	–	25µM	–
N#Cc1c(-c2ccccc2)[nH]c(=S)[nH]c1=O	–	?	–	–
CCOc1ccc(N(CCCCO)C(=S)NC(=O)c2ccc(C)c(Br)c2)cc1	–	·	·	22µM
CCCCN(C(=O)c1ccc2c(c1)OCO2)c1ccccc1	–	·	·	14µM
COc1ccccc1/C=C/C(=O)NNC(=O)c1cccs1	?	·	·	–
SMILES	JMJD2E inh	PNC assembly inh	HPGD inh	ALDH1A1 block
Cc1nc(C(=O)N/N=C/c2[nH]ncc2Br)cs1	–	·	·	–
CCOC(=O)N1CCN(C(=O)CSc2ccc(-c3cccnc3)nn2)CC1	–	·	·	–
Cc1ccccc1-c1n[nH]c(=S)n1/N=C/c1c(C)nn(-c2ccccc2)c1C	–	?	3.5µM	–
CC(=O)c1c(C)[nH]c(C(=O)N2CCN(c3ncccn3)CC2)c1C	–	–	–	–
N#CC1=C(S)N(c2ccccc2)C(c2ccc(-c3ccc(Cl)c(Cl)c3)o2)NC1=O (stereo not given)	25µM	·	·	·
Cc1nc2nc(-c3ccccc3)cn2nc1C	?	–	?	?
CC(=O)N1CCC2(CCCN(C(=O)Nc3cccc(F)c3)C2)CC1	·	·	–	–
N#CCSc1nc2ccccc2c(=O)n1CCCC(=O)NCC1CCCO1 (stereo not given)	–	·	·	28.2µM
COc1ccc(Nc2nnc(C)c(=O)[nH]2)c(OC)c1	–	·	·	·
CCn1c(SCC(=O)Nc2cccc(C)c2)nc2nc3c(cc2c1=O)COC(C)(C)C3	–	·	·	?
CCn1nc(C)c(CNC(=O)CCc2nnc(-c3ccc(C(C)=O)s3)o2)c1C	–	·	·	32µM
CCC(=O)Nc1nc(=S)ss1	?	?	10µM	2µM
